Reference: the supplement of paper PMC6555819

What was measured:
Assay in all cases: PBM binding z-score (relative to random genomic background probes); higher = stronger binding; sequences stand for … in GC…GCGATTGACAGCGTAGAATGAAGG
[1] = test system: FXR:RXRa (NR concentration 270 nM, RXRa partner concentration 90 nM)
Procedure, shortened: (§1)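 Binding buffer was PBS pH 7.4 with 2% milk, 0.02% Triton X-100, 1 mM DTT, 0.2 mg/mL BSA and 0.4 mg/ml salmon testes DNA. In it, ligand-free nuclear receptor dimers were incubated 1 h on custom Agilent 4×180K protein-binding microarrays carrying double-stranded probes. Antibodies against each partner (one per run) detected binding, and z-scores were calculated against random background probes after regression normalization of scanned fluorescence.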

[2] = test system: LXRa:RXRa (NR concentration 270 nM, RXRa partner concentration 90 nM)
Procedure, shortened: as §1

[3] = test system: LXRa homodimer (NR concentration 270 nM)
Procedure, shortened: as §1

[4] = test system: LXRb:RXRa (NR concentration 270 nM, RXRa partner concentration 90 nM)
Procedure, shortened: as §1

[5] = test system: LXRb homodimer (NR concentration 270 nM)
Procedure, shortened: as §1

[6] = test system: PPARa:RXRa (NR concentration 270 nM, RXRa partner concentration 90 nM)
Procedure, shortened: as §1

[7] = test system: PPARg:RXRa (NR concentration 180 nM, RXRa partner concentration 90 nM)
Procedure, shortened: as §1

[8] = test system: PPARg:RXRa 270nM:90nM, anti-RXR (NR concentration 270 nM, RXRa partner concentration 90 nM)
Procedure, shortened: as §1

[9] = test system: PPARg:RXRa 30nM:10nM, anti-RXR (NR concentration 30 nM, RXRa partner concentration 10 nM)
Procedure, shortened: as §1

[10] = test system: PPARg:RXRa 90nM:30nM, anti-RXR (NR concentration 90 nM, RXRa partner concentration 30 nM)
Procedure, shortened: as §1

[11] = test system: PPARg:RXRa DBDmut IVT, anti-RXR (DBD mutation: RXRa K156A/R161A, NR concentration 270 nM, RXRa partner concentration 90 nM)
Procedure, shortened: as §1

[12] = test system: PPARg:RXRa IVT, anti-PPARg (NR concentration 270 nM, RXRa partner concentration 90 nM)
Procedure, shortened: as §1

[13] = test system: PPARg DBDmut:RXRa IVT, anti-PPARg (DBD mutation: PPARg1 K132A/R137A, NR concentration 270 nM, RXRa partner concentration 90 nM)
Procedure, shortened: as §1

[14] = test system: PPARg DBDmut IVT, anti-PPARg (DBD mutation: PPARg1 K132A/R137A, NR concentration 270 nM)
Procedure, shortened: as §1

[15] = test system: PPARg homodimer (NR concentration 180 nM)
Procedure, shortened: as §1

[16] = test system: PXR:RXRa (NR concentration 270 nM, RXRa partner concentration 90 nM)
Procedure, shortened: as §1

[17] = test system: PXR homodimer (NR concentration 270 nM)
Procedure, shortened: as §1

[18] = test system: RARa:RXR (NR concentration 270 nM, RXRa partner concentration 90 nM)
Procedure, shortened: as §1

[19] = test system: RARa homodimer (NR concentration 270 nM)
Procedure, shortened: as §1

[20] = test system: RARb:RXRa (NR concentration 270 nM, RXRa partner concentration 90 nM)
Procedure, shortened: as §1

ATCTCTAGGTAAAGATAGTTCATTGAATGCAAAT
PBM binding z-score [1]: 0.585 | PBM binding z-score [2]: 5.32 | PBM binding z-score [3]: 1.71 | PBM binding z-score [4]: 1.59 | PBM binding z-score [5]: 0.747 | PBM binding z-score [6]: 1.36 | PBM binding z-score [7]: 1.11 | PBM binding z-score [8]: 0.714 | PBM binding z-score [9]: 0.293 | PBM binding z-score [10]: 0.846 | PBM binding z-score [11]: 1.7 | PBM binding z-score [12]: 1.76 | PBM binding z-score [13]: 1.3 | PBM binding z-score [14]: 1.29 | PBM binding z-score [15]: 0.829 | PBM binding z-score [16]: 2.33 | PBM binding z-score [17]: 1.98 | PBM binding z-score [18]: 1.25 | PBM binding z-score [19]: 1.34 | PBM binding z-score [20]: 1.06

ACAGACAGGCGATGAAGGTAACTCAGGCTATCAT
PBM binding z-score [1]: -0.05 | PBM binding z-score [2]: -0.309 | PBM binding z-score [3]: -0.155 | PBM binding z-score [4]: -0.384 | PBM binding z-score [5]: -0.145 | PBM binding z-score [6]: -0.503 | PBM binding z-score [7]: 0.721 | PBM binding z-score [8]: -0.326 | PBM binding z-score [9]: 0.0512 | PBM binding z-score [10]: -0.438 | PBM binding z-score [11]: -0.645 | PBM binding z-score [12]: -0.444 | PBM binding z-score [13]: -0.214 | PBM binding z-score [14]: 0.247 | PBM binding z-score [15]: 0.743 | PBM binding z-score [16]: -0.467 | PBM binding z-score [17]: 0.0486 | PBM binding z-score [18]: -0.431 | PBM binding z-score [19]: -0.0743 | PBM binding z-score [20]: -0.249

CCTAGTTGGTCAAGATCACACACGCTATAGGTAC
PBM binding z-score [1]: 0.117 | PBM binding z-score [2]: 0.306 | PBM binding z-score [3]: 0.456 | PBM binding z-score [4]: 0.468 | PBM binding z-score [5]: 0.508 | PBM binding z-score [6]: 0.119 | PBM binding z-score [7]: 1.18 | PBM binding z-score [8]: 0.452 | PBM binding z-score [9]: 0.398 | PBM binding z-score [10]: 0.0188 | PBM binding z-score [11]: 1.36 | PBM binding z-score [12]: 1.04 | PBM binding z-score [13]: 0.47 | PBM binding z-score [14]: 1.08 | PBM binding z-score [15]: 1.14 | PBM binding z-score [16]: 0.0789 | PBM binding z-score [17]: 0.685 | PBM binding z-score [18]: -0.0472 | PBM binding z-score [19]: 1.56 | PBM binding z-score [20]: 1.03

CGAACTAGGTCATTGACAGGACAGTGCATAGTAA
PBM binding z-score [1]: 4.46 | PBM binding z-score [2]: 3.18 | PBM binding z-score [3]: 0.766 | PBM binding z-score [4]: 2.04 | PBM binding z-score [5]: -0.0575 | PBM binding z-score [6]: 4.8 | PBM binding z-score [7]: 7.55 | PBM binding z-score [8]: 6.33 | PBM binding z-score [9]: 3.65 | PBM binding z-score [10]: 5.79 | PBM binding z-score [11]: 7.99 | PBM binding z-score [12]: 8.21 | PBM binding z-score [13]: 2.11 | PBM binding z-score [14]: 0.779 | PBM binding z-score [15]: 1.71 | PBM binding z-score [16]: 1.76 | PBM binding z-score [17]: 0.634 | PBM binding z-score [18]: 2.28 | PBM binding z-score [19]: 0.279 | PBM binding z-score [20]: 3.66

CGGACTGGGGCATAAGGTTACCATAAGCCAGCCC
PBM binding z-score [1]: 0.339 | PBM binding z-score [2]: 2.09 | PBM binding z-score [3]: -0.514 | PBM binding z-score [4]: 1.11 | PBM binding z-score [5]: -0.487 | PBM binding z-score [6]: 2.78 | PBM binding z-score [7]: 4.19 | PBM binding z-score [8]: 4.81 | PBM binding z-score [9]: 2.94 | PBM binding z-score [10]: 4.56 | PBM binding z-score [11]: 4.08 | PBM binding z-score [12]: 5.2 | PBM binding z-score [13]: 1.2 | PBM binding z-score [14]: 1.32 | PBM binding z-score [15]: 1.19 | PBM binding z-score [16]: 0.635 | PBM binding z-score [17]: -0.0559 | PBM binding z-score [18]: 1.48 | PBM binding z-score [19]: -0.515 | PBM binding z-score [20]: 1.78

AGACTGAGGTTATTAAGATCAGGGAATTGCGGTC
PBM binding z-score [1]: 1.39 | PBM binding z-score [2]: 1.31 | PBM binding z-score [3]: 0.0697 | PBM binding z-score [4]: 1.16 | PBM binding z-score [5]: -0.265 | PBM binding z-score [6]: 2.03 | PBM binding z-score [7]: 0.624 | PBM binding z-score [8]: 0.982 | PBM binding z-score [9]: 0.0377 | PBM binding z-score [10]: 0.409 | PBM binding z-score [11]: 0.46 | PBM binding z-score [12]: 0.765 | PBM binding z-score [13]: 0.238 | PBM binding z-score [14]: -0.249 | PBM binding z-score [15]: 0.438 | PBM binding z-score [16]: 1.08 | PBM binding z-score [17]: 0.427 | PBM binding z-score [18]: 1.52 | PBM binding z-score [19]: 0.126 | PBM binding z-score [20]: 1.4

AGAACGAGGTTATACGTAGATCAGGGAAGAAAGT
PBM binding z-score [1]: 1.59 | PBM binding z-score [2]: 1.47 | PBM binding z-score [3]: 0.0402 | PBM binding z-score [4]: 1.32 | PBM binding z-score [5]: -0.361 | PBM binding z-score [6]: 2.78 | PBM binding z-score [7]: 1.58 | PBM binding z-score [8]: 1.39 | PBM binding z-score [9]: 0.732 | PBM binding z-score [10]: 1 | PBM binding z-score [11]: 2.22 | PBM binding z-score [12]: 1.34 | PBM binding z-score [13]: 0.863 | PBM binding z-score [14]: 0.661 | PBM binding z-score [15]: 0.41 | PBM binding z-score [16]: 0.761 | PBM binding z-score [17]: 0.521 | PBM binding z-score [18]: 1.27 | PBM binding z-score [19]: 0.483 | PBM binding z-score [20]: 1.27

ACTAGTTGGTCAGCTGAGGTCACAAACAATTCGG
PBM binding z-score [1]: 2.51 | PBM binding z-score [2]: 2.67 | PBM binding z-score [3]: 2.22 | PBM binding z-score [4]: 3.43 | PBM binding z-score [5]: 0.432 | PBM binding z-score [6]: 3.72 | PBM binding z-score [7]: 1.41 | PBM binding z-score [8]: 2.05 | PBM binding z-score [9]: 0.167 | PBM binding z-score [10]: 1.14 | PBM binding z-score [11]: 1.09 | PBM binding z-score [12]: 2.67 | PBM binding z-score [13]: -0.0448 | PBM binding z-score [14]: 0.681 | PBM binding z-score [15]: 2.75 | PBM binding z-score [16]: 5.42 | PBM binding z-score [17]: 1.38 | PBM binding z-score [18]: 4.65 | PBM binding z-score [19]: 1.05 | PBM binding z-score [20]: 3.53
